In PubChem BioAssay AID540317 (National Center for Advancing Translational Sciences (NCATS), 2011) one finds Potency data, which are given here for 64 molecules.

The whole screen tested about 390,000 compounds, of which about 2,200 (0.56%) were called active. Roughly 3% stayed inconclusive and do not appear here. Calls follow the shape of the dose curve; as a rule, active = well fitted inhibition curve with a large enough effect; inconclusive = small, poorly fitted or top-dose-only effect; inactive = no such curve, though single readings can be large or run the other way. The list comes from a sample in which actives are over-represented; it also holds similar structures and randomly drawn compounds. Where a call stands in place of a potency, no number is given.
Potency is read from the fitted curve at half-maximal effect.

The test deals with Chromobox protein homolog 1 (Homo sapiens) (UniProt P83916). In words: HTS for Inhibitors of HP1-beta Chromodomain Interactions with Methylated Histone Tails. Also: nearly all actives have a fitted effect of over 70% in size. Particulars: AlphaScreen HP1-beta / biotin-H3K9me3 peptide binding; series mostly up to 114 µM. The gist of the method: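 AlphaScreen: HP1-beta (50 nM) preformed 30 min with biotin-H3(1-18)K9me3 peptide (50 nM) in PBS pH 7.4, 0.01% Tween-20. Compound added for 30 min at RT, then streptavidin donor/nickel chelate acceptor beads (10 ug/mL) for 30 min.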
Sequence of Chromobox protein homolog 1 (Homo sapiens) (P83916 whole entry, looked up): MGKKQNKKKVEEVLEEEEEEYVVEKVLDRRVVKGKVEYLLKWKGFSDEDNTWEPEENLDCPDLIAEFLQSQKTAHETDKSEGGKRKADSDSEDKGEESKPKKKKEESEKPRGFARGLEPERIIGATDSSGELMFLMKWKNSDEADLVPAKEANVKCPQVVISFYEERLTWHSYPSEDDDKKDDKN
On the technique in general: Alpha assays give light when donor and acceptor beads are brought close together.
As for `O=C(O)C1CCN(c2ccc([N+](=O)[O-])cc2[N+](=O)[O-])CC1`, the Potency result is “inactive”.
With `O=c1[nH]c2ccccc2n2c(-c3ccccc3)nnc12` the figure was 5.62 µM (active).
With `Cc1cc(NS(=O)(=O)c2ccc(NC(=O)c3ccccc3C)cc2)nc(C)n1` the entry was “inactive”.
As for `O=[N+]([O-])c1ccc(Oc2ccc(F)cc2Br)c2ccncc12`, the figure is 50.1 µM (active); as for `O=C(CN1CCC(NC(=O)C2CC2)CC1)Nc1ccccc1[N+](=O)[O-]`, “inactive”; as for `CC(=O)N1CCCc2cc(S(=O)(=O)N3CCC(C(=O)NC4CCCCC4)CC3)ccc21`, “inactive”.
In the case of `CC1CCN(C(=S)c2ccc(-c3ccc(Cl)cc3Cl)o2)CC1`, the Potency is 22.4 µM (active).
With `CCOCCCNC(=O)c1c(NC(=O)Cc2coc3c(C)c(C)ccc23)sc2c1CCC2` the entry was “inactive”; with `CSc1nnc(SCc2nc3sc(C(=O)O)c(C)c3c(=O)[nH]2)s1`, 50.1 µM (active).
With `COCCNc1ncnc2c1c(-c1ccccc1)cn2-c1ccc(C)c(Cl)c1` the entry was “inactive”; with `CC1=C(c2ccc(C)c(C)c2)S(=O)(=O)NC1=NCc1ccccc1Cl`, “inactive”; with `COc1ccc(NC(=O)N2CCCC(C(=O)Nc3ccccc3OC)C2)cc1` (centres undefined), “inactive”.
As for `CCN1/C(=C/C(=S)Nc2ccccc2)Sc2ccccc21`, the Potency is 50.1 µM (active).
`COc1cccc(CNC(=O)C2CCC(CNS(=O)(=O)c3cccs3)CC2)c1` (centres undefined): the Potency entry is “inactive”.
As for `CNC(=O)[C@]1(C(F)(F)F)C[C@H](CCc2ccccc2)CCCO1`, the entry is “inactive”.
With `Cc1ccc(F)cc1S(=O)(=O)N1CCC(c2nc3ccccc3s2)CC1` the entry was “inactive”.
Turning to `Cc1ccc(C(=O)COC(=O)CCCC(=O)NC2CCCCC2)cc1[N+](=O)[O-]`, the Potency result was “inactive”.
With `O=C(NCc1ccccc1)c1cccc(NC(=O)N2CCSc3ncccc32)c1` the entry was “inactive”; with `CCN(C(=O)CSc1nnc(C)n2c1cc1occc12)c1ccccc1`, “inactive”.
With `C=CCN(CC=C)CCOc1ccccc1[N+](=O)[O-]` the figure was 39.8 µM (active); with `COc1cccc(N2CCN(c3ccc4nnc(CCC(=O)N5CCN(C)CC5)n4n3)CC2)c1`, “inactive”; with `COc1ccc(CNC(=O)c2ccc3c(O)c(S(=O)(=O)c4ccccc4)c(=O)[nH]c3c2)cc1`, “inactive”.
As for `CC1CCCCC1NC(=O)CSc1nnc(-c2ccncc2)n1CCCN(C)C` (centres undefined), the figure is 28.2 µM (active).
Turning to `Cc1c(S(=O)(=O)NCc2ccccc2)c(=O)n(C)c(=O)n1C`, the Potency entry is “inactive”.
As for `COc1ccc(/C=C/c2noc(-c3ccccc3O)n2)cc1OC`, the entry is “inactive”; as for `COc1ccc(S(=O)(=O)NC(C)C(=O)N2CCCCCC2)cc1` (centres undefined), “inactive”.
Regarding `COc1ccc(-c2nn3c(-c4ccc(OC)cc4)nnc3c3ccccc23)cc1`, the Potency result is “inactive”.
With `COC(=O)c1cc(NC(=O)CCS(=O)(=O)c2cc(Br)cc3c2N(C(=O)C2CC2)CC3)cc(C(=O)OC)c1` the entry was “inactive”.
With `O=C(NCCc1ccc(Cl)cc1)C1CCCN1C(=O)NCc1ccccc1` (centres undefined) the entry was “inactive”.
For the molecule `Cc1cc(N=Nc2ccc3ccccc3c2)ccc1O`, the Potency is 50.1 µM (active).
With `CCOC(=O)c1cc(-c2ccc(OC)c(S(=O)(=O)Nc3ccc(OC)cc3OC)c2)on1` the entry was “inactive”; with `Cc1ccc2nc(COc3cccc(NC(=O)c4cccc(Cl)c4)c3)cc(=O)n2c1`, “inactive”; with `CN(C)c1ccc(CSc2ccccc2)cc1`, 39.8 µM (active).
On to `Cn1c(=O)c(=O)n(C)c2cc(S(=O)(=O)NCCc3ccccc3)ccc21`, for which the Potency entry was “inactive”.
Regarding `COc1ccc(CCNC(=O)c2ccc(CSCc3ccc(C)cc3)o2)cc1OC`, the Potency entry is “inactive”.
With `O=C(CCNC(=O)c1ccc([N+](=O)[O-])cc1)NC1CCCCC1` the entry was “inactive”.
Regarding `CCc1ccc(NC(=O)C(C)OC(=O)/C=C/c2cccc([N+](=O)[O-])c2)cc1` (centres undefined), the Potency result was “inactive”.
As for `CCOc1ccc(Nc2nc(Cc3nnc(SCC(=O)NC4CCCC4)n3C)cs2)cc1`, the Potency entry was “inactive”.
On to `C=C1CCN(Cc2ccc(OC)cc2)S(=O)(=O)c2ccccc21`, for which the Potency result was “inactive”.
With `COc1ccc(C(CCN2CCOCC2)c2c(OC)cc(OC)c3c2OC(=O)CC3c2ccc(OC)cc2)cc1` (centres undefined) the entry was “inactive”.
As to `Cc1ccccc1CSc1nc(-c2ccccc2)nc2c1Cc1c(CO)cnc(C)c1O2`, the Potency entry was “inactive”.
In the case of `COc1ccc2c(c1)c(=Cc1ccc(N(C)C)cc1)c1cc(-c3ccccc3)[n+](C)n12`, the Potency was 39.8 µM (active).
Regarding `CCN(CC)Cc1nc2sc(C)c(C)c2c(=O)[nH]1`, the Potency result is “inactive”.
As for `Cc1ccc(NC(=O)C(Cc2ccccc2)NS(=O)(=O)c2ccc3c(c2)oc(=O)n3C)cc1C` (centres undefined), the entry is “inactive”.
`O=C(C1CCC1)N1CCN(S(=O)(=O)c2ccc([N+](=O)[O-])cc2)CC1`: the Potency result was “inactive”.
Take `COc1ccc(OCCCn2c(C3CC(=O)N(c4ccc(F)cc4)C3)nc3ccccc32)cc1` (centres undefined): the Potency entry was “inactive”.
Regarding `CCOc1ccc(N(Cc2ccccc2)C(=O)c2nc(SCC)ncc2Cl)cc1`, the Potency result is “inactive”.
For the molecule `COc1cc(Cl)cc(C2NC(=O)NC(C)=C2C(=O)NCc2ccccc2)c1O` (centres undefined), the Potency result is “inactive”.
Take `CCOC(=O)N1CCN(C(c2cccnc2)c2ccc3cccnc3c2O)CC1` (centres undefined): the Potency is 8.91 µM (active).
For the molecule `COc1ccc(CCNS(=O)(=O)c2cc(-c3cc(C)no3)ccc2C)cc1OC`, the Potency entry was “inactive”.
As for `Cc1cc(C)cc(C(=O)N2CCN=C2SCc2ccc([N+](=O)[O-])cc2)c1`, the entry is “inactive”; as for `C=C(C)C(=O)Nc1cccc(C2=NOC3(C2)C[C@H](C(N)=O)N(C(=O)C(c2ccccc2)c2ccccc2)C3)c1` (some centres undefined), 12.6 µM (active); as for `O=C(NC(=O)c1ccccc1N1CCCCC1)Nc1ccc(Br)cc1`, “inactive”.
With `COc1ccc(C2/C=C\CN(C(=O)c3ccc(C)cc3)C(Cc3ccccc3)C(=O)N2Cc2ccc(F)cc2)cc1` (centres undefined) the entry was “inactive”; with `CN1c2ccc(Cl)cc2-c2nc(SCC(=O)Nc3cc(F)ccc3F)ncc2S1(=O)=O`, “inactive”; with `COc1ccc(NC(=S)NCC2CCN(c3ccc(OC)cc3)C2)cc1` (centres undefined), 25.1 µM (active).
`COc1ccc(C(=O)CSc2c(C(C)C)cnc3c2c(=O)n(C)c(=O)n3C)cc1`: the Potency entry was “inactive”.
On to `Cc1cccc(N2CCN(C(=O)Cn3ncc4c5ccccc5n(C)c4c3=O)CC2C)c1` (centres undefined), for which the Potency entry is “inactive”.
With `Cc1cccc(C)c1NC(=O)CNC(=O)C1CCCC1` the entry was “inactive”; with `COC(=O)c1ccc2c(c1)N(CC(=O)Nc1ccc(C)c(C)c1)C(=O)c1ccccc1S2`, “inactive”; with `COc1ccc(/C=C2/C(=O)OCc3cc(OC)c(OC)cc32)c(OC)c1`, “inactive”.
Turning to `CCN(CC)C(=O)CSc1nc2cc3c(cc2c(=O)n1CCCC(=O)NCc1ccc2c(c1)OCO2)OCO3`, the Potency entry was “inactive”.
`CC(=O)N(C1=C(Cl)C(=O)c2ccccc2C1=O)c1ccc(C(=O)O)cc1`: the Potency is 7.94 µM (active).
As for `CCC(=O)N1CCc2cc(S(=O)(=O)NC(CC(C)C)C(=O)NCCc3cccc(C)c3)ccc21` (centres undefined), the entry is “inactive”.
